Screens as filed in PubChem BioAssay.
An excerpt weighted towards active compounds, which were near 2.5% of everything screened.
Rce1 inh: blocks yeast Ras-converting enzyme; Q03530; yeast membranes, quenched prenylated peptide cleavage fluorescence; calls only; actives 0.27% (n = 290,000);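 active = fall in fluorescence gain of 50% or more versus controls, with final raw signal at or below 3038400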;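 note: plate controls were neutral control wells for no effect and wells lacking membranes for full effect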
MEKK3 PB1 HTS: modulators (inhibitors or enhancers) of MEK5 binding to human MEKK3 PB1 domain | actives 1.4% (n = 290,000) | Q99759 | binding response (% of control), % at 10 µM | bead-based flow cytometry, Alexa488-MEK5 binding to MEKK3; actives lie on both sides; 0 = blocked by unlabeled MEK5, 100 = vehicle | AID 1529;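 active = binding response more than 3 SD above or below the average of its plate-row segment, actives on both sides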;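 note: Alexa488 bead fluorescence after subtracting the streptavidin-only scavenger bead signal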
Target sequence (Q99759 whole entry, looked up, the tested form may be a part): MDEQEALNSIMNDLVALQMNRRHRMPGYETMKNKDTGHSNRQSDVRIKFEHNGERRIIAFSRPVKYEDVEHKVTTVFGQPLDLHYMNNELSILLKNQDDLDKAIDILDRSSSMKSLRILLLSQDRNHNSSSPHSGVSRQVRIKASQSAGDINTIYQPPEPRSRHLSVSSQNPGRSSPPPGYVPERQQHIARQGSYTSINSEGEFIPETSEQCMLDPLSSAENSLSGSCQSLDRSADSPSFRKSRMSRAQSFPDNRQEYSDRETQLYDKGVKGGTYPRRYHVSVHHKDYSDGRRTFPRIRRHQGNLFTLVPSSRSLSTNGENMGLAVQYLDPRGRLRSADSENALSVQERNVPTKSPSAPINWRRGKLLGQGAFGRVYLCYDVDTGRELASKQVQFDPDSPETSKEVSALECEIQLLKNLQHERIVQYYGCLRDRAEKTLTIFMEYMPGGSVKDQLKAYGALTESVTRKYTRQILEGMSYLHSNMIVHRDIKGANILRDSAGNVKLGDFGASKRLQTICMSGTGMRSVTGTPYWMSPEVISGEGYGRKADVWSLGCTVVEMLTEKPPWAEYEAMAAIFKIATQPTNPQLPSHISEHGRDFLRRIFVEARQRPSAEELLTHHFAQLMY
MEKK2 mut-MEK5: signal of MEK5 binding to mutant human MEKK2 PB1 domain; bead flow cytometry, Alexa488-MEK5 binding to MEKK2 mutant; actives 0.35% (n = 290,000); AID 1530; percent response, % at 10 µM; in the data active = percent response above about 24%, passing the limit was not always enough
UBC13 inh: blocks human UBC13 polyubiquitin chain formation; P61088; TR-FRET; inhibition, % at 20 µM; actives 0.47% (n = 330,000); in the data active = inhibition above about 45%, passing the limit was not always enough
MEKK2wt PB1 HTS: raises or lowers MEK5 binding to wildtype human MEKK2 PB1 domain. binding response (% of control), % at 10 µM. actives 1.1% (n = 290,000). bead flow cytometry, Alexa488-MEK5 binding to MEKK2 WT; actives lie on both sides. Q9Y2U5; in the data active = binding response below about 67% or above about 130%
* marks the source's active call; other numbers are inactive results; i = inactive; . = not tested or not shown; + = active, no number; [ ] = dose if it differs, or a comment.

SMILES | Rce1 inh | MEKK3 PB1 HTS | MEKK2 mut-MEK5 | UBC13 inh | MEKK2wt PB1 HTS
NC(=O)Cn1nnc(-c2ccc(CN3CCCCC3)cc2)n1 | i | 101 | -7 | 1 | 92
CCC(=O)N1N=C(c2cccs2)CC1c1ccco1 (configuration not stated) | i | 103 | 1 | 7 | 13*
CS(=O)(=O)c1ccc(N2CCN(S(=O)(=O)c3cccs3)CC2)c([N+](=O)[O-])c1 | . | . | . | -1 | .
Cc1ccc(C(C)C)c(OCC(=O)Nc2ccc3c(c2)nc(CCN2CCCCC2)n3C)c1 | i | 103 | 12 | 22 | 141*
O=C(O)CC(NC(=O)C12CC3CC(CC(C3)C1)C2)c1cccc([N+](=O)[O-])c1 (configuration not stated) | i | 93 | -4 | 1 | 90
CCC1CCCCN1C(=O)NC(=O)c1ccccc1 (configuration not stated) | + | 106 | 13 | 2 | 107
COc1ccc(NC(=O)C2CCC(C)(C(=O)O)C2(C)C)cc1 (configuration not stated) | i | 96 | -4 | -4 | 94
O=S(=O)(c1ccc(-c2csc(Nc3ccc(F)cc3)n2)cc1)N1CCCC1 | + | 102 | 2 | 1 | 117
Cc1ccc(NC(=O)CCc2ccc(S(=O)(=O)NC3CCCCC3)cc2)cc1 | + | 112 | 5 | -5 | 108
CCc1ccc(NC(=O)Cn2nc(C(=O)O)c3ccccc3c2=O)cc1 | i | 103 | 0 | -2 | 101
C=CC(=O)Nc1ccc(CN2C(=O)N(c3c(Cl)c(OC)cc(OC)c3Cl)Cc3cnc(NCCCCN(CC)CC)nc32)cc1 | . | . | . | 63* | .
CCCn1c(O)c(N=NC(=O)CNC(=O)Cc2ccc(OC)cc2)c2ccccc21 | + | 96 | -11 | -20 | 97
O=[N+]([O-])c1ccc(N/N=C\c2ccccc2OCc2ccccc2)cc1 | i | 96 | 9 | -104 | 9.0*
Cc1cc(C)cc(N2CC(O)=C(c3nc4ccccc4c(=O)[nH]3)C2=N)c1 | + | 94 | -12 | 12 | 87
CCCCNC(=S)NNC(=O)CCn1cc(C)cn1 | + | 100 | 0 | 14 | 100
COc1cccc(-c2sc3ccc(OC)cc3c2-c2ccc(C(N)=O)cc2)c1 | . | . | . | 4 | .
COCCNc1nnc(SCC(=O)Nc2nnc(-c3ccccc3)o2)s1 | i | . | . | -3 | .
CCCCc1cc2c(cn1)=C(OC(=O)c1cnc3ccccc3n1)C(C)(OC(=O)CC)C(=O)C=2 (configuration not stated) | . | 119 | 3 | -16 | 143*
O=C(NCCc1ccccc1)c1nc(-c2cccs2)no1 | i | 101 | 2 | 6 | 101
COc1cc(OC)c(C2N(c3ccc(Cl)cc3)C(=O)C3CCCN32)cc1OC (configuration not stated) | i | 96 | 13 | -10 | 10*
COCCn1c(N)c(N(Cc2ccccc2)C(=O)CSCC(=O)Nc2ccc(C)cc2)c(=O)[nH]c1=O | i | . | . | -17 | .
Cc1ccc2nc(N(CCN(C)C)C(=O)c3ccc4ccccc4c3)sc2c1 | + | 105 | 14 | 20 | 130
COC(=O)c1ccc(C2C(Oc3ccccc3)C(=O)N2CCc2ccc(F)cc2)cc1 (configuration not stated) | i | 110 | 4 | -10 | 103
Cc1ccc(NC(=O)c2sc3ncn(CC(=O)N4CCOCC4)c(=O)c3c2C)c(Br)c1 | i | 97 | -1 | 4 | 95
Cc1ccccc1Nc1nc(N)nc(COC(=O)[C@@H](NC(=O)c2c(F)cccc2F)C(C)C)n1 | i | . | . | -3 | .
SMILES | Rce1 inh | MEKK3 PB1 HTS | MEKK2 mut-MEK5 | UBC13 inh | MEKK2wt PB1 HTS
Cc1c(C(=S)Nc2ccccc2)cnn1-c1ccc([N+](=O)[O-])cc1 | i | 92 | 8 | -22 | 4.0*
CCOC(=O)c1cc(C(=O)NC(C)c2ccccc2)c(=O)[nH]c1C (configuration not stated) | i | 106 | 13 | -6 | 108
COC(=O)c1cc(NC(=O)c2ccccc2F)cc(C(=O)OC)c1 | i | 113 | 0 | 3 | 109
COCCNc1nc(-c2cc(C)n(CCc3ccc(OC)cc3)c2C)cs1 | i | 80 | 41 | -14 | -5.0*
Nc1nonc1-n1nnc(C(=O)N/N=C/c2cccc(Cl)c2)c1CSc1ccc(Cl)cc1 | + | 101 | -3 | 0 | 100
O=C1Nc2cc(C(=O)NCCCN3CCOCC3)ccc2S/C1=C/c1ccccc1F | i | 105 | 3 | 11 | 115
Cc1ccnc(NC(=O)c2ccc(S(=O)(=O)NCc3ccco3)cc2)c1 | i | . | . | -4 | .
